Experimental data taken from PubChem BioAssay (Tox21).
Where “and” joins values, the source holds several entries; their conditions need not be identical. Equal entries are not always repeated. Results filed as inconclusive are left out. Calls of active or inactive are those of the source. Calls follow the shape of the dose curve; as a rule, active = well fitted cell-killing curve with a large enough effect in the repeat runs; inconclusive = weak or mixed curves, or effect the other way; inactive = flat fitted curve, though single readings scatter.

Experiment: cAMP Responsive Elements (CRE) small molecule antagonists, cell-based qHTS assay: qHTS cell viability counter screen (AID 2060913); also: nearly all actives have a fitted effect of over 40% in size
Settings: CRE-bla HEK293T viability, CellTiter-Glo luminescence, 5 h; series mostly up to 92.4 µM; viability change, negative = cytotoxic: at the top concentration
In short: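 Cytotoxicity read in the same wells as the CRE-bla HEK293T antagonist assay: after 3 h compound with 0.25 uM NKH477 final and 2 h beta-lactamase substrate, CellTiter-Glo luminescence measured.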
% is scaled to controls: 0 for no effect and ±100 for the full control effect; potency is read from the fitted curve at half-maximal effect.

SMILES | viability change, negative = cytotoxic | Potency
CC1(C)COP(Oc2ccccc2)OC1 | 4.35% (inactive) | 
CC1(C)CC/C(=C/c2ccc(Cl)cc2)C1(O)Cn1cncn1 (stereo not given) | 0.26% (inactive) | 
CC(C)C(Nc1ccc(C(F)(F)F)cc1Cl)C(=O)OC(C#N)c1cccc(Oc2ccccc2)c1 (stereo not given) | -19.5% (inactive) | 
Cc1cccc(C)c1N |  | inactive
COc1ccc2c(c1OC)CN1CCc3cc4c(cc3C1C2)OCO4 (stereo not given) | -4.17% [at 42.5 µM] (inactive) | 
CC(C)(C)CC(C)(C)c1ccc(O)cc1 |  | 43.3 µM (active)
Brc1ccc(Oc2ccc(Br)cc2Br)c(Br)c1 | -14.9% (inactive) | 
CCOc1cccc(C2(N3CCN(c4ccccc4)CC3)CCC(C)CC2)c1 (stereo not given) | 4.25% (inactive) | 
ClCCOCOCCCl | 13.2% (inactive) | 
O=C(O)CCCCCCNC1c2ccccc2CCc2ccccc21 | 0.485% [at 42.5 µM] (inactive) | 
Fc1cc(Br)ccc1CBr | -4.96% [at 42.5 µM] (inactive) | 
C=CC#N |  | inactive
CCN(CC)c1ccccc1 |  | inactive
O=C(NC(=O)c1ccccc1Cl)Nc1ccc(OC(F)(F)F)cc1 | 2.92% (inactive) | 
CC(=O)/C=C/c1ccccc1 |  | inactive
COP(=S)(OC)Oc1ccc(SC)c(C)c1 |  | inactive
COc1cccc2c1C(=O)c1c(O)c3c(c(O)c1C2=O)C[C@@](O)(C(=O)CO)CC3OC1CC(N2CCOC(OC)C2)C(O)C(C)O1 (stereo not given in full) | 10.2% [at 42.5 µM] (inactive) | 
C1CN2CCC1CC2 | -0.846% [at 42.5 µM] (inactive) | 
CCN(CCO)CCn1c(Cc2ccccc2)nc2c1c(=O)n(C)c(=O)n2C | -1.53% [at 42.5 µM] (inactive) | 
Nc1c(Cl)c(F)nc(OCC(=O)O)c1Cl | -6.16% (inactive) | 

SMILES | viability change, negative = cytotoxic | Potency
COC(=O)N(C(=O)N1COC2(C(=O)OC)Cc3cc(Cl)ccc3C2=N1)c1ccc(OC(F)(F)F)cc1 (stereo not given) | 5.68% [at 42.5 µM] (inactive) | 
O=C(O)C(F)(F)C(F)(F)C(F)(F)C(F)(F)C(F)(F)C(F)(F)F | 6.64% (inactive) | 
Clc1ccc(CCC(Cn2ccnc2)Sc2c(Cl)cccc2Cl)cc1 (stereo not given) | -13.5% [at 42.5 µM] (inactive) | 
NC(=O)c1ccc(N)nc1 | 4.37% (inactive) | 
Cc1ccc(N)c(N)c1 |  | inactive
[F][Sn]([c]1ccccc1)([c]1ccccc1)[c]1ccccc1 |  | 5.45 µM (active)
NCC1(CC(=O)O)CCCCC1 | 6.16% [at 42.5 µM] (inactive) | 
C[N+](=O)[O-] | 3.04% (inactive) | 
O=CCCl | -0.645% (inactive) | 
CN1C[C@@H](NS(=O)(=O)N(C)C)C[C@@H]2c3cccc4c3c(cn4C)C[C@H]21 | -3.2% [at 42.5 µM] (inactive) | 
Oc1ccc(C(c2ccc(O)cc2)(C(F)(F)F)C(F)(F)F)cc1 | -2.87% (inactive) | 
Cc1c([N+](=O)[O-])c(C)c([N+](=O)[O-])c(C(C)(C)C)c1[N+](=O)[O-] | -10.6% (inactive) | 
O=[N+]([O-])c1ccc(Oc2ccc(C(F)(F)F)cc2[N+](=O)[O-])cc1 | -11.9% (inactive) | 
CCC[CH2][Sn]([Cl])([CH2]CCC)[CH2]CCC |  | 3.86 µM (active) and 7.7 µM (active)
ClC1=C(Cl)C2(Cl)C3C(Cl)C=CC3C1(Cl)C2(Cl)Cl (stereo not given) |  | inactive
O=C(CCl)NCO | 4.02% (inactive) | 
Cc1cccc(C)c1NC1=NCCCS1 | -1.78% [at 42.5 µM] (inactive) | 
N#Cc1ccc(N(CC(N)=O)CC(F)(F)F)cc1C(F)(F)F | 2.06% (inactive) | 
O=C(O)C(F)(F)C(F)(F)C(F)(F)C(F)(F)C(F)(F)C(F)(F)C(F)(F)C(F)(F)F | 6.62% (inactive) | 
O=C(O)C(F)(F)C(F)(F)C(F)(F)C(F)(F)C(F)(F)C(F)(F)C(F)(F)C(F)(F)C(F)(F)C(F)(F)F | 3.41% (inactive) | 
